Assay outcomes deposited in PubChem BioAssay by several laboratories.
An excerpt weighted towards active compounds, which were near 1.2% of everything screened.
Mtb betalactam = beta-lactam sensitization of Mtb H37Rv. inhibition, % at 25 µM. hit rate 0.27% among 330,000. M. tuberculosis H37Rv growth with meropenem, percent inhibition; call rule not given here;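 further: growth measured after seven days incubation then overnight dye step; 0% = bacteria only wells and 100% = bacteria with antibiotic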
RecA splice inh = Mtb RecA intein splicing inhibition; cell-free RecA intein splicing, fluorescence; inhibition, % (concentration not given with the values); hit rate 0.75% among 290,000; in the data active means inhibition above about 30%;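 further: 0% = vehicle wells and 100% = reference inhibitor control wells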
Mtb UGM inh = blocks M. tuberculosis UGM enzyme; inhibition, % at 10 µM; AID 504406; hit rate 0.06% among 320,000; purified UGM, fluorescence polarization probe displacement; in the data active means inhibition above about 10%, passing the limit was not always enough
Target sequence (P9WIQ1 whole entry, looked up): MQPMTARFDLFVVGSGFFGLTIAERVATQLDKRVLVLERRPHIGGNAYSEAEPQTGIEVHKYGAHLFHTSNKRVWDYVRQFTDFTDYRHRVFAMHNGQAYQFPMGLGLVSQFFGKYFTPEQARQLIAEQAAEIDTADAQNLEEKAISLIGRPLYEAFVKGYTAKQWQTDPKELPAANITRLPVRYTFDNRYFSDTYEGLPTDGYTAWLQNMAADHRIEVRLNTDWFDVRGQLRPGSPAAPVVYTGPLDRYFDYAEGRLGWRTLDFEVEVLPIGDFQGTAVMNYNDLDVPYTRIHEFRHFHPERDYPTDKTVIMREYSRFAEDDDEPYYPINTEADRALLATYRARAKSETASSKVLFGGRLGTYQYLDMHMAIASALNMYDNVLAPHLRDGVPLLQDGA
CCHF vOTU inh-1 = blocks the CCHF virus ovarian tumor domain protease | hit rate 0.55% among 370,000 | CCHFV vOTU protease, Pep-AMC fluorescence | AID 651958 | inhibition, % at 11.5 µM; further: 0% = vehicle wells with enzyme and 100% = no enzyme wells
Rv3671c protease = inhibitors of M. tuberculosis serine protease Rv3671c. P9WHR9. inhibition, % at 5.96 µM. hit rate 0.048% among 320,000; in the data active means inhibition above about 38%;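 further: extracellular domain of Rv3671c used as enzyme; 0% = enzyme with DMSO and 100% = no enzyme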
CCHF vOTU inh-2 = confirmation of CCHF virus vOTU protease inhibitors | shares compounds with CCHF vOTU inh-1 | hit rate 17% among 1,900 | Recombinant CCHFV vOTU, Pep-AMC fluorescence | inhibition, % at 11.5 µM
* = called active by the depositor; / = no result given. Unless noted, no stated cut-off is given here; in the data, active means inhibition above about 30%; inactive means the rest.

SMILES | Mtb betalactam | RecA splice inh | Mtb UGM inh | CCHF vOTU inh-1 | Rv3671c protease | CCHF vOTU inh-2
Cc1[nH]oc(=O)c1N=Nc1ccccc1 | -7 | 4 | 2 | 4 | 1 | /
CC1=NN(c2ccc(C(=O)O)cc2)C(=O)/C1=C/c1ccc(-c2ccccc2F)o1 | 88 | 8 | 0 | / | 2 | /
S=C(Nc1ccc2nsnc2c1)N1CCCCC1 | 2 | / | 3 | 96* | -17 | -15
Cc1c(C)n(Cc2ccc(-c3ccccc3C(=O)O)cc2)c2ccc(C(=O)N[C@@H](C)c3ccc(Br)cc3)cc12 | / | / | / | 33* | / | 3
CCC(C)n1c(NC(=O)c2ccccc2)c(C#N)c2nc3ccccc3nc21 (stereo unspecified) | 96 | -47 | 0 | 94* | -33 | 68*
CCCc1c(C(=O)Nc2ccc(F)cc2F)cnn1-c1ccccc1 | 2 | 11 | -4 | 6 | -15 | /
C=CC[C@@H](CC(=O)N[C@H](CO)Cc1ccccc1)C(=O)N[C@@H](COC(=O)[C@@H](CC=C)CC(=O)OC(C)(C)C)Cc1c[nH]c2ccccc12 | -2 | / | 1 | 31* | -4 | -11
O=C(N[C@@H]1C[C@@H]2O[C@@H](CO)CC[C@@H]2O[C@@H]1CCc1ccc(-c2cccnc2)cc1)c1cccc(F)c1 | / | / | / | 6 | / | /
CC(=O)c1ccc(NC(=O)c2ccc3nc(-c4ccco4)c(-c4ccco4)nc3c2)cc1 | 16 | 13 | -2 | / | -22 | /
COc1ccc2ccccc2c1C1CC(=O)N2CN(Cc3ccco3)CSC2=C1C#N (stereo unspecified) | -4 | 4 | 2 | 33* | -32 | 22
CCCCCCCCN1C(=O)[C@H](CC(=O)NCCCOC)C[C@@]2(C(=O)OC)CC(C)(C)CC=C12 | / | / | / | 33* | / | 20
CN(CC(=O)Nc1ccc(F)cc1)C(=O)C1CCN(S(=O)(=O)c2ccc3c(c2)OCCO3)CC1 | -1 | 4 | -1 | 34* | -9 | -16
Cc1ccc(NC(=O)[C@@H]2CC(=O)O[C@@H]2c2ccccc2)c(C)c1 | / | / | / | -2 | / | /
CCCc1cc(=O)n2[nH]c(-c3ccccc3)cc2n1 | 2 | -1 | 3 | -5 | 2 | /
Cc1nnc(N/N=C/c2cc([N+](=O)[O-])c(N3CCC(C)CC3)cc2N2CCC(C)CC2)n1N | 97 | 21 | -2 | 96* | -29 | -3
C[C@@H]1OC(C2CCCCC2)N(C)[C@H]2C[C@H]3c4cc(N5CCOCC5)ccc4CCN3C[C@@H]12 (stereo partly specified) | / | / | / | -6 | / | /
Cc1cc(NS(=O)(=O)c2ccc(NC(=O)c3oc4ccccc4c3C)cc2)no1 | 34 | 2 | -2 | 31* | -2 | -5
CC1S/C(=N/N=C/c2cccs2)NC1=O (stereo unspecified) | 22 | 0 | 0 | 8 | 1 | /
CN(C)c1cc(Cl)c2nonc2c1N | -11 | 6 | -1 | 71* | -39 | 3
O=C1c2ccccc2C(=O)c2c(/C=C/N3CCCCC3)ccnc21 | / | / | / | 30* | / | 52*
CCOC(=O)[C@]12CCCCC/C=C\1N(Cc1ccc(OC)cc1)C(=O)[C@H]2CC(=O)NCc1cccc(C(F)(F)F)c1 | / | / | / | 21 | / | /
CN=C1c2cc3cc(OC)ccc3n2CCN1Cc1ccccc1 | / | 1 | / | 37* | / | -9
CC(C)C[C@H]1COc2cccc(N3CCSCC3)c2S(=O)(=O)N1C | / | / | / | -3 | / | /
COc1ccc(NC(=O)COc2ccccc2C)cc1S(=O)(=O)N1CCCCC1 | -3 | 5 | 3 | -8 | -2 | /
Nc1nc2cc3c(cc2cc1C(=O)NCc1cccnc1)OCO3 | / | / | / | -157 | / | /
SMILES | Mtb betalactam | RecA splice inh | Mtb UGM inh | CCHF vOTU inh-1 | Rv3671c protease | CCHF vOTU inh-2
C/C(CC(=O)N1CCN(C=O)CC1)=N\NC(=O)c1ccc(Cl)cc1 | 5 | 3 | 1 | 13 | -11 | /
CCOc1ccc(-n2c(SCC(=O)Nc3ccc(S(=O)(=O)Nc4cc(C)nc(C)n4)cc3)nnc2-c2ccco2)cc1 | / | / | / | -1 | / | /
O=C(Nc1nc2ncccn2c1-c1ccc(F)cc1)c1ccc(F)cc1 | / | / | / | -12 | / | /
Cc1ccc(/C=N/Nc2nncn2N)cc1 | 96 | -5 | 0 | 87* | -21 | -17
COc1cc(NC(=O)C2CCN(c3nnc(-n4cccc4)s3)CC2)cc(OC)c1 | / | / | / | -1 | / | /
O=C(O)CN1C(=O)/C(=C\c2ccccc2OCc2ccc(F)cc2)SC1=S | 0 | 8 | -1 | 35* | 0 | 7
CCOC(=O)NC[C@@]1(C(=O)OC)CC(=O)N(C)[C@@H]1c1ccccc1 | / | / | / | -4 | / | /
